Assay results published in PubChem BioAssay (Tox21).
Where “and” joins values, the source holds several entries; their conditions need not be identical. Equal values may be shown once. Where a structure was tested more than once in an assay, its records may differ in their call. Calls of active or inactive are those of the source. A call without a number means that no potency is given here. Unless noted, calls come from the whole dose curve; as a rule, active = well fitted curve in the direction sought with a large enough effect in the repeat runs; inconclusive = weak or mixed curves; inactive = no such curve, though single readings can be large; an effect the other way counts as inactive or inconclusive.

Experiments:
[1] = qHTS assay to identify small molecule antagonists of the thyroid receptor (TR) signaling pathway - cell viability counter screen (AID 743064); note: nearly all actives have a fitted effect of over 50% in size; note: potency is the fitted concentration of half-maximal effect
Summary of the method: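 GH3.TRE-Luc cells, 4 h pre-plating; cpd + T3 1 nM final; 37 °C 23.5 h; CellTiter-Fluor 30 min; fluorescence read.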

[2] = qHTS assay to identify small molecule antagonists of the thyroid receptor (TR) signaling pathway (AID 743065); note: nearly all actives have a fitted effect of over 55% in size; note: potency is the fitted concentration of half-maximal effect
Summary of the method: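 Antagonism measured as loss of luciferase signal in GH3 cells stably carrying a TRE-luciferase reporter, co-treated with compound and T3 (1 nM final) for 23.5 h at 37 C. Viability was read in the same well by CellTiter-Fluor.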

[3] = tested on: thyroid hormone receptor (rat, GH3 cells); assay: qHTS assay to identify small molecule agonists of the thyroid receptor (TR) signaling pathway (AID 743066; calls by dose curve)
[4] = molecular target: Estrogen receptor (Homo sapiens) (UniProt P03372); assay: qHTS assay to identify small molecule antagonists of the estrogen receptor alpha (ER-alpha) signaling pathway (AID 743069; active = well fitted curve in the direction sought with a large enough effect in the signal ratio in the repeat runs, not every such curve was filed as active; inconclusive = weak or mixed curves, or effect the other way; inactive = no such curve, though single readings can be large or run the other way; the % refers to the signal ratio; note: potency is the fitted concentration of half-maximal effect)
Summary of the method: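 Compound effects are measured against 17beta-estradiol stimulation in HEK293 cells with a UAS-controlled beta-lactamase reporter for ER-alpha. Exposure lasts 18 hr at 37C; LiveBLAzer B/G FRET substrate follows for 2 hr at room temperature.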

[5] = qHTS assay to identify small molecule antagonists of the estrogen receptor alpha (ER-alpha) signaling pathway - cell viability counter screen (AID 743074; calls by dose curve;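 note: HEK293 cells carrying ER-alpha-UAS-bla reporter stimulated with 17beta-estradiol; nearly all actives have a fitted effect of over 45% in size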)
[6] = molecular target: Estrogen receptor (Homo sapiens) (UniProt P03372); assay: qHTS assay to identify small molecule agonists of the estrogen receptor alpha (ER-alpha) signaling pathway (AID 743075; calls by dose curve)
[7] = molecular target: Estrogen receptor (Homo sapiens) (UniProt P03372); assay: qHTS assay to identify small molecule agonists of the estrogen receptor alpha (ER-alpha) signaling pathway using the BG1 cell line (AID 743079); note: nearly all actives have a fitted effect of over 20% in size; note: potency is the fitted concentration of half-maximal effect
[8] = qHTS assay to identify small molecule antagonists of the estrogen receptor alpha (ER-alpha) signaling pathway using the BG1 cell line (AID 743080; calls by dose curve;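 note: BG1 cells stimulated with 17beta-estradiol alongside compound; series mostly up to about 70 µM; nearly all actives have a fitted effect of over 25% in size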)
Summary of the method: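 Luciferase inhibition measured with ONE-Glo after 30 min at RT in BG1Luc4E2 cells given test compounds and 17beta-estradiol for 21.5 h at 37 C; CellTiter-Fluor viability read in the same wells beforehand.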

[9] = qHTS assay to identify small molecule antagonists of the estrogen receptor alpha (ER-alpha) signaling pathway using the BG1 cell line - cell viability counter screen (AID 743081);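 note: compound given together with 17beta-estradiol as the ER stimulus; series mostly up to about 70 µM; nearly all actives have a fitted effect of over 45% in size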
Aromatase (Homo sapiens) = Aromatase (Homo sapiens) (UniProt P11511); assay: qHTS assay to identify aromatase inhibitors (AID 743083); note: series mostly up to about 70 µM; nearly all actives have a fitted effect of over 55% in size
Aromatase (Homo sapiens), sequence (P11511 whole entry, looked up): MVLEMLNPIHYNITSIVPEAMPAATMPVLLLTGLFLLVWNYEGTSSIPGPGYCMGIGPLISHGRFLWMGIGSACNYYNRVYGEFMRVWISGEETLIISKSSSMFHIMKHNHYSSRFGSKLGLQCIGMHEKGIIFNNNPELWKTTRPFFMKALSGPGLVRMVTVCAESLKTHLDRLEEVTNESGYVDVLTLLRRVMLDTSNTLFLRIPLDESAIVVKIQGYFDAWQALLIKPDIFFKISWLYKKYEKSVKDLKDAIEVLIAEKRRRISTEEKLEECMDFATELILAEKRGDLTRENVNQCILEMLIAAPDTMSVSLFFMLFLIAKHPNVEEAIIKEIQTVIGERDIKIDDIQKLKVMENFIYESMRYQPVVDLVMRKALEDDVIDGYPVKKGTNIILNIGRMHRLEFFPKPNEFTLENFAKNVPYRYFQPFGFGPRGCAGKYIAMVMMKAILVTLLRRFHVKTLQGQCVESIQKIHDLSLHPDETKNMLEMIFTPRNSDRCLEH

Estrogen receptor (Homo sapiens), sequence (P03372 whole entry, looked up): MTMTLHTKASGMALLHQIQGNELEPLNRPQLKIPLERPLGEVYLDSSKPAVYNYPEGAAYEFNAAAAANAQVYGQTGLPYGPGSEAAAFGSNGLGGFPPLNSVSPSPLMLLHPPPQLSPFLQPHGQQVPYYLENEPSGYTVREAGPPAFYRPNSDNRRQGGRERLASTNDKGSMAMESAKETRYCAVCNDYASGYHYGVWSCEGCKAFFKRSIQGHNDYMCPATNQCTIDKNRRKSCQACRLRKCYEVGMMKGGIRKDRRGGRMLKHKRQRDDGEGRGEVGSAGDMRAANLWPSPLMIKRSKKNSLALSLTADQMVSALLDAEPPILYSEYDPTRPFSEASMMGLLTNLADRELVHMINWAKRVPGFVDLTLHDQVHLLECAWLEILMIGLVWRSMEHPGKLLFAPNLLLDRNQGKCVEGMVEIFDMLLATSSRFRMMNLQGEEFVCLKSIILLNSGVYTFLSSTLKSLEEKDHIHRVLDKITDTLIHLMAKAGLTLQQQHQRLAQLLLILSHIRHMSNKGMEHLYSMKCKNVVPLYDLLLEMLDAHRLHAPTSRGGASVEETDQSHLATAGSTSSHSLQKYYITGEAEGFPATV

SMILES	Potency [1]	Potency [2]	outcome [3]	Potency [4]	Potency [5]	outcome [6]	Potency [7]	outcome [8]	Potency [9]	Potency (Aromatase (Homo sapiens))
Cc1cccc(C)c1NC(=O)CN1CCCCCC1	inactive	inactive	inactive	inactive	inactive	inactive	inactive	inactive	inactive	inactive
CC(C)CC(=O)OCc1ccccc1	inactive	inactive	inactive	inactive	inactive	inactive	inactive	inactive	inactive	inactive
CC1(O)CSC(C)(O)CS1 (stereo not given)	inactive	inactive	inactive	inactive	inactive	inactive	inactive	inactive	inactive	inactive
NNS(=O)(=O)c1ccc(Oc2ccc(S(=O)(=O)NN)cc2)cc1	inactive	inactive	inactive	inactive	inactive	inactive	inactive	inactive	inactive	inactive
CN1CCN(c2c(F)cc3c(=O)c(C(=O)O)cn4c3c2SCC4)CC1	inactive	inactive	inactive	inactive	inactive	inactive	inactive	inactive	inactive	inactive
CC(C)C1=CC2=CC[C@@H]3[C@](C)(CCC[C@@]3(C)C(=O)O)[C@H]2CC1	inactive	inactive	inactive	inactive and 54.9 µM [inconclusive] (active)	inactive	inactive	inactive	inactive	inactive	inactive
CC(C)S	inactive	inactive	inactive	inactive	inactive	inactive	inactive	inactive	inactive	inactive
COC(=O)c1ccc2cc(C(=O)OC)ccc2c1	inactive	inactive	inactive	inactive	inactive	inactive	inactive	inactive	inactive	inactive
CC(C)C(=O)OC/C=C/c1ccccc1	inactive	inactive	inactive	inactive	inactive	inactive	inactive	inactive	inactive	inactive
O=C1CCCc2ccccc21	inactive	inactive	inactive	inactive	inactive	inactive	inactive	inactive	inactive	inactive
CCOc1ccc2nc(N)sc2c1	inactive	inactive	inactive	inactive	inactive	inactive	4.29 µM (active)	–	inactive	inactive
Cc1ncc(CO)c(CN)c1O	inactive	inactive	inactive	inactive	inactive	inactive	–	inactive	inactive	inactive
NS(=O)(=O)c1cc(-c2nn[nH]n2)c(NCc2cccs2)cc1Cl	inactive	inactive	inactive	inactive	inactive	inactive	inactive	inactive	inactive	inactive
CCN(CC)CC1CCCCN1CC(=O)N1c2ccccc2C(=O)Nc2cccnc21 (stereo not given)	inactive	inactive	inactive	inactive	inactive	inactive	inactive	inactive	inactive	inactive
Cc1cc(NS(=O)(=O)c2ccc(N)cc2)nc(C)n1	inactive	inactive	inactive	inactive	inactive	inactive	inactive	inactive	inactive	inactive
CCOC(=O)[C@H](CCc1ccccc1)N[C@@H](C)C(=O)N1Cc2cc(OC)c(OC)cc2C[C@H]1C(=O)O	inactive	inactive	inactive	inactive	inactive	inactive	inactive	inactive	inactive	inactive
OC[C@H]1O[C@@H](O[C@H]2[C@H](O)[C@@H](O)[C@H](O)O[C@@H]2CO)[C@H](O)[C@@H](O)[C@H]1O	inactive	inactive	inactive	inactive	inactive	inactive	inactive	inactive	inactive	inactive
COc1cc(C)ccc1C(C)C	inactive	inactive	inactive	inactive	inactive	inactive	inactive	inactive	–	inactive
O=Cc1ccc(F)c(Br)c1	inactive	inactive	inactive	inactive	inactive	inactive	inactive	inactive	inactive	inactive

SMILES	Potency [1]	Potency [2]	outcome [3]	Potency [4]	Potency [5]	outcome [6]	Potency [7]	outcome [8]	Potency [9]	Potency (Aromatase (Homo sapiens))
COC(=O)C(C)O (stereo not given)	inactive	inactive	inactive	inactive	inactive	inactive	inactive	inactive	inactive	inactive
CCc1cc(Cl)c(OC)c(C(=O)NC[C@@H]2CCCN2CC)c1O	23.7 µM (active) and 7.5 µM (active)	23.7 µM (active) and 11.4 µM (active) and 11.9 µM (active)	inactive	inactive	inactive	inactive	10.6 µM (active) and inactive	inactive	inactive	inactive
Cc1nnc(SCC2=C(C(=O)O)N3C(=O)[C@@H](NC(=O)Cn4cnnn4)[C@H]3SC2)s1	inactive	inactive	inactive	inactive	inactive	inactive	inactive	inactive	inactive	inactive
Cc1ccc([N+](=O)[O-])cc1Cl	inactive	inactive	inactive	–	inactive	–	–	–	inactive	inactive
CN1CCN(C2=Nc3cc(F)ccc3Cc3ccccc32)CC1	11.9 µM (active)	13.3 µM (active)	inactive	inactive	inactive	inactive	–	inactive	inactive	inactive
O=C1CCCCCCCCCCC(=O)OCCO1	inactive	inactive	inactive	inactive	–	inactive	inactive	–	inactive	inactive
CCC/C=C/CO	inactive	inactive	inactive	–	inactive	inactive	inactive	inactive	inactive	–
CC1=C2[C@H](/C=C(\C)C(=O)O)CC[C@@H](C)[C@H]2CC1	inactive	inactive	inactive	–	inactive	inactive	–	inactive	inactive	inactive
FC(F)(F)c1ccccc1	inactive	inactive	inactive	inactive	–	inactive	inactive	inactive	inactive	inactive
ClC(Cl)Cl	inactive	inactive	inactive	–	inactive	–	–	–	inactive	inactive
CCOc1ccc(NC(N)=O)cc1	inactive	inactive	inactive	inactive	inactive	inactive	–	inactive	inactive	inactive
Nc1ccc2ccccc2c1S(=O)(=O)O	inactive	inactive	inactive	–	inactive	–	–	–	inactive	–
C=C(C)C(=O)OCCOP(=O)(O)O	inactive	inactive	inactive	inactive	inactive	inactive	–	inactive	inactive	inactive
CCC(=O)O[C@]1(C(=O)SCF)[C@H](C)C[C@H]2[C@@H]3C[C@H](F)C4=CC(=O)C=C[C@]4(C)[C@@]3(F)[C@@H](O)C[C@@]21C	inactive	inactive	inactive	–	inactive	inactive	inactive	–	inactive	inactive
OCc1ccccc1O	inactive	inactive	inactive	–	inactive	–	–	–	inactive	inactive
O=C(O)[C@@H](O)[C@H](O)[C@H](O)[C@@H](O)C(=O)O	inactive	inactive	inactive	–	inactive	–	–	–	inactive	inactive
Cc1ccccc1C(=O)Nc1ccc(C(=O)N2CCCC(O)c3cc(Cl)ccc32)c(C)c1 (stereo not given)	inactive	23.7 µM (active)	inactive	–	inactive	–	–	–	–	–
NC(=O)Cc1cccc(C(=O)c2ccccc2)c1N	inactive	inactive	inactive	–	inactive	–	–	–	inactive	inactive
O=S(=O)(O)C(F)(F)F	inactive	inactive	inactive	inactive	inactive	inactive	–	inactive	inactive	inactive

SMILES	Potency [1]	Potency [2]	outcome [3]	Potency [4]	Potency [5]	outcome [6]	Potency [7]	outcome [8]	Potency [9]	Potency (Aromatase (Homo sapiens))
CN(C)Cc1ccccc1	inactive	inactive	inactive	–	inactive	–	–	–	inactive	inactive
Clc1cccc(-c2cc(Cl)cc(Cl)c2)c1	inactive	inactive	inactive	inactive	inactive	–	inactive	inactive	inactive	inactive
Cc1c(C(=O)NCCO)[n+](=O)c2ccccc2n1[O-]	inactive	inactive	inactive	–	inactive	–	–	–	inactive	inactive
COC(=O)N[C@H](C(=O)N[C@@H](Cc1ccccc1)[C@@H](O)CN(Cc1ccc(-c2ccccn2)cc1)NC(=O)[C@@H](NC(=O)OC)C(C)(C)C)C(C)(C)C	inactive	26.6 µM (active)	inactive	inactive	–	inactive	–	–	inactive	inactive
CC1(C)S[C@@H]2[C@H](NC(=O)C(C(=O)O)c3ccccc3)C(=O)N2[C@H]1C(=O)O (stereo not given in full)	inactive	inactive	inactive	–	inactive	–	–	–	inactive	inactive
CC1(C)O[C@@H]2C[C@H]3[C@@H]4CCC5=CC(=O)CC[C@]5(C)[C@@]4(F)[C@@H](O)C[C@]3(C)[C@]2(C(=O)CCl)O1	inactive	inactive	inactive	inactive	inactive	–	inactive	–	inactive	inactive
CCNCCO	inactive	inactive	inactive	–	inactive	–	–	–	inactive	inactive
ICCc1ccccc1	inactive	inactive	inactive	inactive	inactive	–	inactive	inactive	inactive	inactive
OCCN(CCO)CCN(CCO)CCO	inactive	inactive	inactive	inactive	inactive	inactive	–	inactive	inactive	inactive
OCCN(CCO)c1ccccc1	inactive	inactive	inactive	inactive	inactive	inactive	–	inactive	inactive	inactive
Cc1c(N)cccc1N	inactive	inactive	inactive	–	inactive	–	–	–	inactive	–
COc1nc(C)nc(NC(=O)NS(=O)(=O)c2ccccc2OCCCl)n1	inactive	inactive	inactive	inactive	inactive	inactive	–	inactive	inactive	inactive
CN1CCN(c2c(F)cc3c(=O)c(C(=O)O)cn(CCF)c3c2F)CC1	inactive	inactive	inactive	inactive	inactive	inactive	–	inactive	–	inactive
O=C1Nc2ccc([N+](=O)[O-])cc2C1=O	inactive	inactive	inactive	–	inactive	–	–	–	–	–
CCCN(CCC)C(=O)C(CCC(=O)O)NC(=O)c1ccccc1 (stereo not given)	inactive	inactive	inactive	–	inactive	–	–	–	inactive	inactive
C[C@]12C(=O)OC(=O)[C@H]1[C@H]1C=C[C@@H]2C1	inactive	inactive	inactive	inactive	inactive	inactive	–	inactive	inactive	inactive
O=C1N(c2ccccc2)c2ccccc2C1(Cc1ccncc1)Cc1ccncc1	inactive	inactive	inactive	inactive	–	inactive	inactive	inactive	inactive	inactive
Cc1nc(-c2ccccn2)ncc1C(=O)Nn1cc(C)c2cc(F)ccc21	inactive	inactive	inactive	inactive	inactive	inactive	–	–	inactive	inactive
c1ccc(CN(CC2=NCCN2)c2ccccc2)cc1	26.6 µM (active)	23.7 µM (active)	inactive	–	inactive	inactive	inactive	inactive	inactive	inactive
